Each structure is given as a SMILES string. Compounds without any hit were thinned out: in the full panel of roughly 83,000, 20% have a hit.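 A percent growth of 40 corresponds to 60% growth inhibition; 0 means no net growth; -100 means all cells died. Active threshold: below 10.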 A number with no mark means an inactive call. Calls of active or inactive are those of the source.

The text below walks through data of PubChem BioAssay (NCI).

The subject of the test is OVCAR-5 ovarian. In words: NCI-60 one-dose screen, 48 h (100 = growth as untreated, 0 = no growth, -100 = all killed). The conditions noted are these: 10 µM unless noted. How it is done: Growth inhibition of the OVCAR-5 human tumor cell line is measured as a screen for anti-cancer activity. Cells are grown in 96 well plates and exposed to the test compound for 48 hours. Compounds are tested at a single concentration, which is 10^-5 M for most compounds. The reported endpoint is percent growth (GI% or GIPRCNT), where numbers from 0 - 100% represent growth inhibition, and numbers from -100% - 0 represent cell death. For example, a value of 40 represents 60% growth inhibition. A value of 0 means no net growth occurred over the course of the experiment. A value of -40 indicates 40% of cells at the beginning of the experiment died by the end of the experiment. A value of -100 means all cells are dead at the end of the experiment.
NCI-60 Human Tumor Cell Lines Screen was performed using the standard one-dose NCI protocol, which is described in more detail at https://dtp.cancer.gov/discovery_development/nci-60/default.htm.
Compounds with GIPRCNT values below 10 were considered active. Activity score was based on GIPRCNT using the following formula: […]
Score is 0 for GIPRCNT values of 100 or above, 50 for GIPRCNT values of 0, and 100 for GIPRCNT values of -100.
Turning to `O=C1/C(=C/c2ccc(F)cc2)CN(Cc2cn(CCNc3ccnc4cc(Cl)ccc34)nn2)C/C1=C\c1ccc(F)cc1`, the growth is -57.6% (active).

Turning to `O=c1c2c(=NCCN3CCCC3)cc3c(=O)n(CCCN4CCOCC4)c(=O)c4ccc(c(O)n1CCCN1CCOCC1)c2c4-3`, the growth was -10.9% (active).

For `O=c1[nH]c(-c2ccncc2)nc2sc3c(c12)CCCCCC3`, the growth is 80%.

As to `COc1ccc(C2SC(C)C(=O)N2CCc2cccs2)cc1OC` (stereo not given), the growth is 104%.

As for `COc1ccc(OC)c(C2C(C#N)=C(N)Oc3cc(O)ccc32)c1` (stereo not given), the growth is 97%.

On to `CCC(C)[C@H]1O[C@]2(CC[C@@H]1C)C[C@@H]1C[C@@H](C/C=C(\C)[C@@H](OC3C[C@H](OC)C(O[C@H]4C[C@H](OC)[C@@H](O)[C@H](C)O4)[C@H](C)O3)[C@@H](C)/C=C/C=C3\CO[C@@H]4[C@H](O)C(C)=C[C@@H](C(=O)O1)[C@]34O)O2` (stereo not given in full), for which the growth was 24.4%.

Turning to `COc1c(Cl)ccc2c(-c3nc4cc(Cl)c(F)cc4s3)cc(=O)oc12`, the growth is 96.5%.

Regarding `COc1nc2c(cc1S(=O)(=O)c1ccccc1)CCc1c-2cnn1-c1ccccc1Cl`, the growth was 70.6%.

As to `O=C(Nc1ccccc1O)c1ccc(NS(=O)(=O)c2cccc3cccnc23)cc1`, the growth is 16.5%.

For the compound `CSc1nnc(-c2sc3nnc(-c4ccccc4)c(-c4ccccc4)c3c2O)o1`, the growth was 101%.

For `c1ccc2cc(-c3n(Cc4ccc5ccccc5n4)c4ccccc4[n+]3Cc3ccc4ccccc4n3)ccc2c1`, the growth was 8.83% (active).

As to `COc1cc(C(F)(F)F)ccc1-c1cc(-c2ccc(F)cc2)n[nH]1`, the growth was 88.7%.

Turning to `CCCCCCCCCCCCCCCC[N+]1(C)CCOCC1`, the growth is 13.8%.

Turning to `O=C(N/N=C(\CS(=O)(=O)c1ccccc1)c1cc2cc(Br)ccc2oc1=O)c1ccccc1`, the growth was 94.1%.

Take `COc1cc(OCc2cccc(-c3ccc(C(O)c4nccs4)cc3)c2C)cc(OC)c1C=O` (stereo not given): the growth was 16.5%.

As to `CCC12CCC3c4ccc(O)cc4CCC3C1CC(O)C2O` (stereo not given), the growth is 103%.

For the compound `CCOC(=O)c1[nH]c2cc(Cl)ccc2c1[C@@H](C(=O)NC(C)(C)C)N(CC)C(=O)CCCCC#Cc1cccc2c1CN(C1CCC(=O)NC1=O)C2=O` (stereo not given in full), the growth is 39.6%.

For the compound `COc1cc2nc(SCc3cc(OC)c(OC)c(OC)c3)n(-c3ccccc3OC)c(=O)c2cc1OC`, the growth is 89%.

In the case of `Cc1ccc(S(=O)(=O)N2CCc3ccc(O)c4c3C2Cc2cc(Cl)ccc2-4)cc1` (stereo not given), the growth was 99%.

As to `O=C1/C(=C/c2ccc(Cl)cc2)N=C(c2ccccc2)N1CCc1cccs1`, the growth is 30.5%.

As for `O=c1oc2ccccc2cc1-c1csc(N/N=C/c2cc3ccccc3nc2Cl)n1`, the growth is 98.6%.

For the compound `Cc1nc2cc(Nc3nc(Nc4ccc(F)cc4)nc(-c4cccs4)n3)ccc2n1Cc1ccccc1`, the growth was 92%.

Regarding `O=C(NCc1cccnc1)c1ccc([N+](=O)[O-])o1`, the growth is -1.25% (active).

For the compound `FC(F)(F)Oc1ccc2c(c1)C[C@H]1C[C@@H](c3ccoc3)N2O1`, the growth was 91.5%.

On to `C=CC(=O)N1CC2(CC(n3nc(-c4ccc(Oc5ccccc5)cc4)c4c(N)ncnc43)C2)C1`, for which the growth is 54.8%.

For the compound `Cc1nn(CC(=O)O)c2c1C(=O)CC(C)(C)C2`, the growth is 91.2%.

For the compound `CCCN1CCN(c2ccc3nc(-c4ccc5nc(-c6ccc(C(F)(F)F)cc6)[nH]c5c4)[nH]c3c2)CC1`, the growth is -25% (active).

Consider `O=C1C(N2CCOCC2)=Cc2cccc3cccc1c23`, for which the growth is 103%.

As to `O=C1C(OCCOc2ccccc2)=C(OCCOc2ccccc2)C(=O)c2ccccc21`, the growth is 124%.

In the case of `COc1cc(C2CC(=O)Nc3c2ccc2ccccc32)cc(Br)c1OC` (stereo not given), the growth is 45.1%.

As for `O/N=C/c1cccs1`, the growth was 100%.

Turning to `COc1cc(-c2nc(Nc3nc4ccccc4[nH]3)nc(N)c2C#N)cc(OC)c1OC`, the growth was 101%.

For `O=c1nc(NO)[nH]c(=O)n1Cc1ccc(F)cc1`, the growth is 104%.

In the case of `CCOC(=O)c1cn2c3c(cc(F)cc3c1=O)C(CC)c1ccccc1C2` (stereo not given), the growth was 104%.

On to `CN([N-]C(=O)CC(=O)[N-]N(C)C(=S)c1ccccc1)C(=S)c1ccccc1.[Cu+2]`, for which the growth was -53.4% (active).

Regarding `Clc1ccc(Nc2nc(Nc3ccccc3)nc(Nc3ccc(-c4cc(-c5ccc(Cl)cc5)on4)cc3)n2)cc1`, the growth is 87.2%.

For `CSC1=CC(=O)c2ccccc2C1=O`, the growth was 103%.

`O=C(NC1CC1)c1cc2n(n1)CC(c1ccccc1)N2` (stereo not given): the growth was 95.9%.

As to `COc1ccc(-c2nc(Nc3ccc(F)cc3)nc(Nc3ccc4c(c3)nc(C)n4Cc3ccccc3)n2)cc1`, the growth is 88.1%.

Regarding `Cl.Fc1c[c-]c(-c2ccccn2)c(F)c1.[Pt].c1ccc([PH+](CC[PH+](c2ccccc2)c2ccccc2)c2ccccc2)cc1`, the growth is -93.4% (active).
